According to PubChem BioAssay (NCATS):
Records with an inconclusive call do not appear. A call without a number means that no potency is given here. Values without a mark were called inactive. Activity calls are given as the source filed them. Unless noted, the call rests on the fitted dose curve; in most records, active means well fitted inhibition curve with a large enough effect; inconclusive means small, poorly fitted or top-dose-only effect; inactive means flat fitted curve, though single readings scatter.

Tests used:
CRL-7250 = normal cell line; assay: qHTS assay to identify novel small-molecules to repurpose for Merkel cell carcinoma treatment (AID 1296009); settings: MCC and control cell lines, CellTiter-Glo viability, 72 h; series mostly up to 92 µM; further: nearly all actives have a fitted effect of over 60% in size
Procedure, shortened: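 Luminescence from CellTiter-Glo, read 10 min after addition at room temperature, reported viability following a 72 hr, 37 degree celsius treatment with NPC or MIPE compounds in titration; values normalized to plate controls.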

[1] = qHTS for Inhibitors of the Functional Ribonucleoprotein Complex (vRNP) of Lassa (LASV) Arenavirus: LASV Primary Screen - GLuc reporter signal (AID 1347082; calls by dose curve; tested in HEK293 reporter line; further: nearly all actives have a fitted effect of over 60% in size)
[2] = qHTS for Inhibitors of the Functional Ribonucleoprotein Complex (vRNP) of Lassa (LASV) Arenavirus: Viability assay - alamar blue signal for LASV Primary Screen (AID 1347083; calls by dose curve; tested in HEK293 reporter line; further: nearly all actives have a fitted effect of over 80% in size)
[3] = qHTS for Inhibitors of the Functional Ribonucleoprotein Complex (vRNP) of Lymphocytic Choriomeningitis Arenaviruses (LCMV): Viability assay - alamar blue signal for LCMV Primary Screen (AID 1347085; calls by dose curve; tested in HEK293 reporter line; further: nearly all actives have a fitted effect of over 80% in size)
[4] = biological target: Nucleoprotein (Lymphocytic choriomeningitis virus (strain Armstrong)) (UniProt P09992); assay: qHTS for Inhibitors of the Functional Ribonucleoprotein Complex (vRNP) of Lymphocytic Choriomeningitis Arenaviruses (LCMV): LCMV Primary Screen - GLuc reporter signal (AID 1347086; calls by dose curve; further: nearly all actives have a fitted effect of over 70% in size)
Nucleoprotein (Lymphocytic choriomeningitis virus (strain Armstrong)), sequence (P09992 whole entry, looked up): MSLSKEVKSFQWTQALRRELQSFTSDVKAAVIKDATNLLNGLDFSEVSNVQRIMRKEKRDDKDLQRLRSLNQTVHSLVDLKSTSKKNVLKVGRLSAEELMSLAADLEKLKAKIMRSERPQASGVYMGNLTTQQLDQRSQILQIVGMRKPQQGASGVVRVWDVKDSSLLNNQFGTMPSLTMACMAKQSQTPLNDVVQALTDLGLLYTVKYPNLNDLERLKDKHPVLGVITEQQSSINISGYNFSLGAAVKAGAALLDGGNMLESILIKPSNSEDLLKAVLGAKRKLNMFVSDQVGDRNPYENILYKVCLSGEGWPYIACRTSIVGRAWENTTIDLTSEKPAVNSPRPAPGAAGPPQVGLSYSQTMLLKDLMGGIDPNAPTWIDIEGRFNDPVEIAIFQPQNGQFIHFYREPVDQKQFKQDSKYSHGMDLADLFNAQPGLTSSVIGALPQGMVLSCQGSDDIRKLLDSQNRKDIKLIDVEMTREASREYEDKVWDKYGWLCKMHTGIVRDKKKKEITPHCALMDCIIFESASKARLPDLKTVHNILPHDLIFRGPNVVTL

SMILES: C[C@]1(O)CC[C@@H]2C(C(=O)O)=CO[C@@H](O[C@@H]3O[C@H](COC(=O)/C=C/c4ccc(O)c(O)c4)[C@@H](O)[C@H](O)[C@H]3O)[C@@H]21
- Potency (CRL-7250): inactive

SMILES: N#Cc1c[nH]c2c(C(=O)N3CCN(CCc4ccc(F)cc4)CC3)cccc12
- Potency (CRL-7250): inactive

SMILES: OC[C@@]1(O)CO[C@@H](OC[C@H]2O[C@@H](Oc3ccccc3)[C@H](O)[C@@H](O)[C@@H]2O)[C@@H]1O
- Potency (CRL-7250): inactive

SMILES: COc1cc2ncnc(Nc3cccc(O)c3)c2cc1OC
- Potency (CRL-7250): inactive

SMILES: COc1cc2ncnc(Nc3ccc(F)c(Cl)c3)c2cc1O
- Potency (CRL-7250): inactive

SMILES: C[C@@H]1CC[C@]2(C(=O)OC3OC(CO)C(O)C(O)C3O)CC[C@]3(C)C(=CCC4[C@@]5(C)CC[C@H](O)[C@](C)(C(=O)O)C5CC[C@]43C)C2[C@]1(C)O (stereo partly specified)
- Potency (CRL-7250): inactive

SMILES: CCC(COC)n1nnc2c(Nc3ccc(OC)cc3C)nc(C)cc21 (stereo unspecified)
- Potency (CRL-7250): inactive

SMILES: CC(C)C1(O[C@@H]2O[C@H](CO)[C@@H](O)[C@H](O)[C@H]2O)CC=C(CO)CC1 (stereo partly specified)
- Potency (CRL-7250): inactive

SMILES: CC12CC(c3ccoc3)OC(=O)C1CCC1(C)C2CCC(O)C1(C)O (stereo unspecified)
- Potency (CRL-7250): inactive

SMILES: Cc1onc(-c2ccccc2Cl)c1C(=O)N(C)c1ccc(Cl)cc1
- Potency (CRL-7250): inactive

SMILES: CC/C=C\C(O)C(O)C1=C(C)C(=O)C2(O1)C(=O)NC(OC)(C(=O)c1ccccc1)C2O (stereo unspecified)
- Potency (CRL-7250): inactive

SMILES: CN1CCc2cc(Cl)c(O)cc2[C@@H](c2cccc3c2OCC3)C1
- Potency (CRL-7250): inactive

SMILES: CC(=O)OC[C@@]12[C@H](O)C[C@]3(C)C(=CCC4[C@@]5(C)CC[C@H](O[C@@H]6O[C@H](C(=O)O)[C@@H](O[C@@H]7O[C@H](CO)[C@@H](O)[C@H](O)[C@H]7O)[C@H](O)[C@H]6O[C@@H]6O[C@H](CO)[C@@H](O)[C@H](O)[C@H]6O)[C@](C)(CO)C5CC[C@]43C)[C@@H]1CC(C)(C)[C@@H](OC(C)=O)[C@@H]2O (stereo partly specified)
- outcome (CRL-7250): inactive [at 9.27 µM]

SMILES: C[C@H]1[C@H](C)CC[C@]2(C(=O)O)CC[C@]3(C)C(=CCC4[C@@]5(C)C[C@@H](O)[C@H](O)C(C)(C)C5CC[C@]43C)[C@H]12 (stereo partly specified)
- Potency (CRL-7250): inactive

SMILES: C=C(C(=O)O)C1CC(O)C2(C)CCCC(C)(O)C2C1 (stereo unspecified)
- Potency (CRL-7250): inactive

SMILES: CC(=O)OC1C(O)C(C)=C(CCC(C)CC(=O)O)C2(C)CCCC(C)(C)C12 (stereo unspecified)
- Potency (CRL-7250): inactive

SMILES: COc1cc2c(cc1OC)N1C(=O)C[C@]34C=CCN5CC[C@@H]2[C@@H](CC3)[C@]514
- Potency (CRL-7250): inactive

SMILES: C[C@@H]1O[C@@H](O[C@H]2[C@H](O[C@H]3CC[C@@]4(C)C(CC[C@]5(C)C4CC=C4C6CC(C)(C)CC[C@]6(C(=O)O[C@@H]6O[C@H](CO[C@@H]7O[C@H](CO)[C@@H](O[C@@H]8O[C@@H](C)[C@H](O)[C@@H](O)[C@H]8O)[C@H](O)[C@H]7O)[C@@H](O)[C@H](O)[C@H]6O)CC[C@]45C)[C@]3(C)CO)OC[C@H](O)[C@@H]2O)[C@H](O)[C@H](O)[C@H]1O (stereo partly specified)
- outcome (CRL-7250): inactive [at 9.27 µM]

SMILES: O=C(O)c1cccc(C(=O)CCC2OC(n3cnc4c(=O)[nH]cnc43)C(O)C2O)c1 (stereo unspecified)
- Potency (CRL-7250): inactive

SMILES: CC1OC(OC2C(OC3C(O[C@H]4CC[C@@]5(C)C(CC[C@]6(C)C5CC=C5C7CC(C)(C)CC(O)[C@]7(C)CC[C@]56C)C4(C)C)OC(C(=O)O)C(O)C3O)OCC(O)C2O)C(O)C(O)C1O (stereo partly specified)
- outcome (CRL-7250): inactive [at 9.27 µM]

SMILES: CCC(CC)C(=O)Nc1sc2c(c1C#N)CCC(C(C)(C)CC)C2 (stereo unspecified)
- Potency (CRL-7250): inactive

SMILES: COCC1OC(OC(C)(C)C2CCC3(C)C=C(C4CCC5C4(C)CC(O)C4OC(C(C)(C)O)CCC45C)CCC3O2)C(NC(C)=O)C(O)C1O (stereo unspecified)
- Potency (CRL-7250): inactive

SMILES: O=C(O)Cn1nnc(-c2ccc(CN(CCCCOc3ccc(CN4CCCC4)cc3)CCc3ccccc3)cc2)n1
- Potency (CRL-7250): inactive

SMILES: C[C@@H]1CC[C@]2(C(=O)O[C@@H]3O[C@H](CO)[C@@H](O)[C@H](O)[C@H]3O)CC[C@]3(C)C(=CCC4[C@@]5(C)C[C@@H](O)[C@H](O)[C@](C)(C(=O)O)C5CC[C@]43C)[C@@H]2[C@]1(C)O (stereo partly specified)
- Potency (CRL-7250): inactive

SMILES: C=C1C(=O)OC2C1C(O)CC1(C)C(O)CCC(C=O)C21 (stereo unspecified)
- Potency (CRL-7250): inactive

SMILES: OC[C@H]1O[C@@H](O[C@H]2[C@H](OCCc3ccccc3)O[C@H](CO)[C@@H](O)[C@@H]2O)[C@H](O)[C@@H](O)[C@@H]1O
- Potency (CRL-7250): inactive

SMILES: CC(=O)OC1C(O)C2C(C)C3=CC(=O)OC3(O)CC2C2(C)CCCC(C)(CO)C12 (stereo unspecified)
- Potency (CRL-7250): inactive

SMILES: CC12CCC3C(C)(C)C(O)CCC3(C)C1Cc1c(oc(C(=O)O)cc1=O)O2 (stereo unspecified)
- Potency (CRL-7250): inactive

SMILES: CN(C)c1ccccc1CN1CCCN(Cc2ccccc2N(C)C)C1c1ccncc1
- Potency [1]: inactive
- Potency [2]: inactive
- Potency (CRL-7250): inactive

SMILES: O=C(NNC(=O)c1ccc(CNS(=O)(=O)c2ccc(F)c(Cl)c2)cc1)c1ccccc1
- Potency [1]: inactive
- Potency [2]: inactive
- Potency [3]: inactive
- Potency [4]: inactive
- Potency (CRL-7250): inactive

SMILES: CC(C)(C)[C@H](NC(=O)c1ccc(N)c(Cl)c1)C(=O)N1CCC[C@@H]1C(=O)N[C@H](C#N)CC(=O)O
- activity change, negative = inhibition [1]: -4.12% [at 5.82 µM]
- activity change, negative = reduced viability [2]: 2.61% [at 5.82 µM]
- activity change, negative = lower viability [3]: 8.73% [at 5.82 µM]
- activity change, negative = inhibition [4]: 63.3% [at 5.82 µM]
- outcome (CRL-7250): inactive [at 4.96 µM]

SMILES: O=C(O)C1=NC(C(=O)O)CC(C=CN2c3cc(O)c(OC4OC(CO)C(O)C(O)C4O)cc3CC2C(=O)O)=C1 (stereo unspecified)
- Potency [1]: inactive
- Potency [2]: inactive
- Potency [3]: inactive
- Potency [4]: inactive
- Potency (CRL-7250): inactive

SMILES: O=C(O)[C@H](CC(=O)N1C[C@@H]2CCCC[C@H]2C1)Cc1ccccc1
- Potency [1]: inactive
- Potency [2]: inactive
- Potency [3]: inactive
- Potency [4]: inactive
- Potency (CRL-7250): inactive
